This is a sample that favours compounds with a hit; in the whole collection about 5.7% have one here.
hcDAF-12 act: H. contortus DAF-12 nuclear receptor activators, primary screen, cell-based, luminescence, HEK293, lit1-tk-luc reporter; AID 652067, 2013; activation, % at 6.8 µM; actives 1.4% (n = 370,000); HEK293 hcDAF-12 lit1-tk-luc reporter; 0% DMSO, 100% Δ7-dafachronic acid;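 active means activation above the mean of all tested compounds plus 3 SD, cut at about 5.5% in these data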;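 further: 100% = response to 3 µM Δ7-dafachronic acid high control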
hgDAF-12 ag: H. glycines DAF-12 receptor agonists, primary screen, cell-based, luminescence, HEK293, GAL4 fusion, UAS-luciferase. Nuclear hormone receptor DAF-12 (Heterodera glycines), GAL4 fusion. HEK293 GAL4-hgDAF12 UAS-luciferase reporter, agonist luminescence; normalized to butyrate control. activation, % at 6.8 µM. actives 1.8% (n = 370,000);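 active means activation above a cutoff set at the mean of all screened compounds plus 3 SD, cut at about 10% in these data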;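 further: 0% = DMSO wells and 100% = sodium butyrate wells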
DAX1 inh-1: DAX1 (NR0B1) inhibitors, primary screen, cell-based, HEK293, Gal4-DAX1, luciferase luminescence; Nuclear receptor subfamily 0 group B member 1 (Homo sapiens), P51843; HEK293 Gal4-DAX1 luciferase reporter; inhibition, % at 6.75 µM; actives 0.99% (n = 340,000); AID 504766, 2011;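 active means inhibition above the mean over all tested compounds plus 3 SD, cut at about 4.2% in these data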;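 further: 0% = DAX1-transfected cells with DMSO and 100% = empty-vector control cells with DMSO; inhibition shows as a rise in luminescence from relieved DAX1 repression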
Target sequence (P51843 207-470 limits assumed): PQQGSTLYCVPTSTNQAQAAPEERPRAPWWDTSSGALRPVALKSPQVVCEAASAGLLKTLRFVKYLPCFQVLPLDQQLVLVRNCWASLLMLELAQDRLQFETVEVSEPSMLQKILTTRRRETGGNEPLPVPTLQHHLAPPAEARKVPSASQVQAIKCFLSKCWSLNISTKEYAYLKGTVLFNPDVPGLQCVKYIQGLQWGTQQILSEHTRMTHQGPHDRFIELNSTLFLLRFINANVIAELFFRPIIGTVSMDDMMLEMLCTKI
DAX1 inh-2: DAX1 (NR0B1) inhibitors on StAR promoter, primary screen, cell-based, luminescence, SF-1 (NR5A1), full-length DAX-1; HEK293T StAR-luciferase reporter, SF-1/DAX-1 repression relief; inhibition, % at 6.8 µM; actives 1.1% (n = 370,000); AID 652010, 2013;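 active means inhibition above the mean over all tested compounds plus 3 SD, cut at about 3.6% in these data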;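 further: 0% = DAX-1 cells with DMSO and 100% = cells lacking DAX-1 with DMSO; higher inhibition means more luminescence from relief of DAX-1 repression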
ssDAF12 agonist: S. stercoralis DAF-12 nuclear receptor activators, primary screen, cell-based, luminescence, HEK293, GRIP1 co-expression, lit1-tk-luc | Nuclear hormone receptor DAF-12 (Strongyloides stercoralis) | HEK293 ssDAF-12/GRIP1 lit1-tk-luc reporter; % of 3 µM dafachronic acid response | activation, % at 6.8 µM | actives 1% (n = 370,000) | AID 652126, 2013;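 active means activation above the mean over all tested compounds plus 3 SD, cut at about 0.9% in these data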;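 further: 0% = DMSO-only wells and 100% = 3 µM delta7-dafachronic acid wells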
AHR activator: AHR activators, primary screen, cell-based, luminescence, luciferase reporter, human; AHR-responsive luciferase reporter cells; activation, % at 5 µM; actives 2.5% (n = 320,000); in the data active means activation above about 47%;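 further: 0% = vehicle wells and 100% = reference agonist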
AHR act confirm: AHR activators, confirmation, cell-based, luminescence, luciferase reporter, human; shares compounds with AHR activator; human cells, AHR-responsive luciferase reporter; activation, % at 9 µM; actives 87% (n = 2,300); in the data active means activation above about 49%;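 further: HepG2 hepatoma cells carrying a DRE-driven firefly luciferase reporter; 0% = vehicle wells and 100% = reference agonist wells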
PXR act counter: human PXR activators, counter-screen for AHR activator project, cell-based, luciferase luminescence | shares compounds with AHR activator | cell-based PXR reporter | activation, % at 11.6 µM | actives 88% (n = 2,300) | AID 434939, 2010; in the data active means activation above about 11%;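 further: human hepatoma DPX-2 cells expressing full-length human PXR; 0% = DMSO and 100% = reference agonist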
Target sequence (O75469 whole entry, looked up): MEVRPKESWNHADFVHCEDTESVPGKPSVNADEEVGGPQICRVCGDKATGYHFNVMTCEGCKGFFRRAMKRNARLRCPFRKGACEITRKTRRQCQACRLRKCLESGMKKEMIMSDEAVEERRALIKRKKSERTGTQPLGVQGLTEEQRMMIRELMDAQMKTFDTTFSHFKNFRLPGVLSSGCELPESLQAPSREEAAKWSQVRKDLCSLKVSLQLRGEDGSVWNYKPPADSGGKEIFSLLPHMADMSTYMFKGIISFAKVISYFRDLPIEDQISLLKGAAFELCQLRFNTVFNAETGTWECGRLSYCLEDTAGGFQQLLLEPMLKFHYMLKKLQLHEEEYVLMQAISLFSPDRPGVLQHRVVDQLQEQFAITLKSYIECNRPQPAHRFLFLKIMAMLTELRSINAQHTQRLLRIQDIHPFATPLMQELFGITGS
* hit, by the source's call; . = no result given.

SMILES	hcDAF-12 act	hgDAF-12 ag	DAX1 inh-1	DAX1 inh-2	ssDAF12 agonist	AHR activator	AHR act confirm	PXR act counter
COc1cc(/C=C2/CCCC(C(=O)C(F)(F)F)=C2O)ccc1O	-1.4	-0.6	1.2	0.7	-1.6	1.4	.	.
O=C(Nc1cccc2cccnc12)c1cccnc1	3.8	4.1	0.7	-0.2	0.5	18.9	.	.
CC1(CCc2ccccc2)NC(=O)N(CC(=O)O)C1=O (stereo unspecified)	-0.2	0.5	3.2	0.7	-1.0	-0.7	.	.
O=C(NC1CCS(=O)(=O)C1)Oc1ccccc1 (stereo unspecified)	0.5	2.6	-0.1	-0.1	-1.0	-2.2	.	.
COC(=O)C1CCN(C(=O)c2cc(-c3ccco3)nc3ccccc23)CC1	2.2	1.4	-0.7	0.1	-0.6	13.4	.	.
COc1cccc(C(c2nnnn2-c2c(C)cccc2C)N2CCN(C/C=C/c3ccccc3)CC2)c1OC (stereo unspecified)	-1.0	2.0	.	-2.5	-0.3	.	.	.
CN(C)S(=O)(=O)c1cccc(C(=O)Nc2cc(Cl)ccc2O)c1	0.8	1.4	0.5	-1.0	-1.1	84.0*	46.3	89.8*
COc1cccc(-c2cc(C(=O)N3CCOCC3)no2)c1	3.4	10.3	1.0	2.2	-0.3	3.5	.	.
COc1cccc(-n2c(SCC(=O)NCCC3=CCCCC3)nc3n[nH]c(C)c3c2=N)c1	-1.9	-2.1	.	-0.2	-1.4	82.3*	91.0*	160.8*
Cc1ccc(-c2nc3c4ccccc4ccn3c2Cc2cccc(Cl)c2)cc1	2.2	6.8	.	-0.6	0.5	.	.	.
Cc1ccc(C2CCN(C(=O)Nc3ccccc3)C2)cc1 (stereo unspecified)	-0.7	6.3	1.9	1.0	-0.5	-5.6	.	.
Cc1nnsc1C(=O)N1CCC(CO)(Cc2ccccc2Cl)CC1	-2.0	-1.3	-1.6	0.6	-1.8	-0.2	.	.
COc1ccccc1N1CCN(C(=S)Nc2ccccc2)CC1	-3.0	-1.6	0.3	-0.8	-1.0	1.2	.	.
Cc1cccc(C(=O)NCC(=O)N2CCOCC2)c1	-1.3	0.0	0.6	1.0	-0.9	2.2	.	.
CCC(C)Nc1nc(N)c([N+](=O)[O-])c(Nc2cc(OC)ccc2OC)n1 (stereo unspecified)	-1.7	-1.0	0.6	-1.1	-1.2	80.1*	126.7*	76.0*
Cc1cc(=O)[nH]c(N/N=C/c2ccc(Br)s2)n1	-1.3	2.1	1.2	0.0	-1.2	81.2*	65.8*	.
Cc1cc(C)c2c(c1)SC1=NC(c3ccccc3)(C(F)(F)F)NC(=O)N12 (stereo unspecified)	1.5	3.0	0.1	0.3	-0.3	91.0*	66.2*	21.1*
Cc1ccnc(Nc2nc(-c3ccc(Cl)cc3)cs2)c1	1.6	7.2	0.8	0.5	-0.8	136.7*	96.5*	32.4*
O=S(=O)(N/N=C/c1ccc2c(c1)OCO2)c1ccc(Br)cc1	0.2	-0.5	0.1	0.4	-0.3	-0.2	.	.
O=C(c1ccc(-c2nc3ccccc3s2)s1)N1CCOCC1	-0.2	-4.3	.	2.0	-1.9	-10.2	.	.
Cc1ccc(C(=O)Nc2ccc3c(c2)OCO3)o1	2.9	10.2	1.4	1.5	0.7	122.0*	107.8*	39.2*
O=C(Nc1nc(-c2ccco2)c(-c2ccco2)s1)C1CCC1	2.2	-0.3	-1.1	-0.6	0.1	105.6*	91.0*	25.5*
COc1cc(NC(=S)Nc2ncccc2C)cc(OC)c1OC	2.0	4.6	1.0	0.8	-1.7	105.8*	92.5*	67.2*
O=C(NC1CCCC1)C1CCCN(S(=O)(=O)c2ccc(F)cc2)C1 (stereo unspecified)	-1.0	-1.2	1.0	-0.3	-1.4	-3.7	.	.
CC(=O)c1c(N2CCOCC2)[nH]c(-c2ccccc2)nc1=S	4.5	2.9	0.4	0.2	-0.6	135.6*	121.6*	75.0*
SMILES	hcDAF-12 act	hgDAF-12 ag	DAX1 inh-1	DAX1 inh-2	ssDAF12 agonist	AHR activator	AHR act confirm	PXR act counter
CC(C)c1ccc(Nc2nc(NCc3ccco3)nc(N3CCOCC3)n2)cc1	-2.4	0.0	-0.9	-0.8	-1.5	84.6*	86.1*	32.2*
CN1CCN(c2ccc(NC(=O)c3sc4ccccc4c3Cl)cc2)CC1	0.7	10.6*	3.0	1.2	-1.2	80.1*	48.5*	.
O=C(CN1c2ccccc2Sc2ccccc21)NNC(=O)Nc1cccc(Cl)c1	-1.0	-1.2	-1.0	0.3	-1.2	2.7	.	.
CCOC(=O)c1cc2c(ccn2-c2ccc(F)cc2)n1CC(=O)N(CC)CC	-2.2	-1.7	1.4	-1.3	-2.0	2.4	.	.
CC1CC2OC(=O)C3(C)CCCC(C)(C23)C1(O)CCc1ccoc1 (stereo unspecified)	-2.2	0.3	1.1	0.3	-1.4	-0.1	.	.
CCOc1ccccc1NC(=O)c1cnccn1	-1.7	3.6	0.7	-0.1	-1.0	2.7	.	.
O=C(Nc1ccc(Cl)c(-c2nc3ccccc3[nH]2)c1)c1ccc2c(c1)OCO2	-2.4	0.6	-1.1	-0.9	-1.4	86.3*	93.0*	19.2*
CNS(=O)(=O)c1cc(NC(=O)c2cccc3cccnc23)ccc1C	-3.4	2.8	-1.4	-0.8	-0.9	38.6	.	.
CC(=O)c1c(C)[nH]c(C(=O)Nc2cccc(S(=O)(=O)N3CCOCC3)c2)c1C	-0.2	-1.8	0.9	0.7	-0.8	100.1*	78.1*	33.7*
FC(F)(F)c1ccc(Cl)c(NC(=S)N/N=C/c2ccccc2C(F)(F)F)c1	3.1	-0.4	0.7	0.0	-1.1	104.8*	55.1*	74.1*
Clc1ccc(COc2ccccc2-c2ccnc3ncnn23)cc1	5.1	5.4	-0.2	1.9	-1.0	87.3*	52.1*	65.2*
O=S(=O)(CS(=O)(=O)c1ccc(Br)cc1)c1ccc(Br)cc1	0.7	0.0	.	-0.2	-0.9	.	.	.
COc1cc(Cl)ccc1OCc1cc(C(=O)NCc2cc(C(C)C)no2)no1	2.2	9.7	1.4	4.1*	0.2	114.6*	105.3*	45.2*

Source: PubChem (The Scripps Research Institute Molecular Screening Center)
